These results are taken from PubChem BioAssay (NCI).

Experiment in all cases: NCI-60 one-dose screen, 48 h (100 = growth as untreated, 0 = no growth, -100 = all killed)
Conditions in all cases: 10 µM unless noted

Assay [1] concerns RPMI-8226 leukemia.
The subject of assay [2] is OVCAR-8 ovarian.
Assay [3] relates to OVCAR-5 ovarian.
Assay [4] concerns OVCAR-4 ovarian.
The test system of assay [5] is SK-OV-3 ovarian.
The test system of assay [6] is IGROV1 ovarian.
The subject of assay [7] is OVCAR-3 ovarian.
Assay [8] deals with HS 578T breast.
Assay [9] deals with NCI/ADR-RES ovarian.
For assay [10], the system named is T-47D breast.
The test system of assay [11] is SW-620 colon.
Assay [12] has as its system MCF7 breast.
The test system of assay [13] is HCT-116 colon.
Assay [14] has as its system HCC-2998 colon.
The subject of assay [15] is KM12 colon.
Assay [16] concerns MDA-MB-468 breast.
In assay [17] the test system is MDA-MB-435 melanoma.
The subject of assay [18] is BT-549 breast.

This is part of a sample that, as a whole, favours compounds with a hit. Of some 83,000 tested, about 20% had one in any assay.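 Plates (96-well) were seeded with cells, treated with compound at one concentration, and incubated for 48 hours before percent growth was determined.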 Values without a mark were called inactive. The source made the active and inactive calls. How the source made its calls: active means growth percent below 10; inactive means the rest.

With `COc1cccc(/C=C/C(=O)c2ccc(OC)c(S(N)(=O)=O)c2)c1`, the growth in assay [1] was -9.86% (active); in [2] it was 10.5%; in [3], 24.2%; in assay [4], 57.7%; in assay [5], 67.8%; in assay [6], 42.1%. In addition, the growth in [7] is 16.3%; in [8], 91.6%; in assay [9] it was 13.3%; in assay [10], 21%; in assay [11], 8.39% (active); in assay [12] it was 7.97% (active). Further, the growth in assay [13] was -73.8% (active); in assay [14], 29.7%; in assay [15], -41.6% (active); in [16], 20%.

For the compound `O=C(NNc1nc2cc(F)ccc2n2c(CN3CC4CNCC4C3)ccc12)c1ccncn1` (stereo not given), the growth is 21.6% in assay [1]; 13% in assay [2]; 34.8% in [3]; 28.6% in assay [4]; 31.5% in assay [5]; 22.1% in assay [6]. The growth was 43.1% in assay [7]; 45.3% in [8]; 59.8% in assay [9]; 12.4% in assay [10]; 32.1% in [17]; 31.3% in assay [11]. Further, the growth in assay [12] is 14.7%; in assay [13], 14.7%; in assay [14] it was 56.7%; in assay [15], 27.9%; in [16], -3.86% (active).

Take `O=C1Nc2ccc([N+](=O)[O-])cc2C1=Nc1ccccc1`: the growth in assay [1] was 121%; in assay [2] it was 106%; in assay [3] it was 103%; in [4], 113%; in assay [5], 113%; in [6], 98.6%. Besides, the growth in assay [7] is 95.3%; in [8] it was 97.9%; in [9] it was 103%; in [10] it was 84.1%; in assay [17] it was 111%; in [11] it was 102%. Further, the growth in [12] was 85.4%; in assay [13], 106%; in assay [14] it was 112%; in [15], 105%; in assay [16], 109%.

For `COc1ccc(C(=O)/C=C/c2cc3c(cc2Br)OCO3)cc1S(N)(=O)=O`, the growth was -13.6% (active) in assay [1]; -21% (active) in assay [2]; -7.93% (active) in [3]; 28% in [4]; 69% in assay [5]; 3.7% (active) in assay [6]. Further, the growth in assay [7] was -57.5% (active); in assay [8], 30.3%; in assay [9], 13.8%; in assay [10] it was -34.1% (active); in assay [17], 5.61% (active); in [11], -42.7% (active). In addition, the growth in assay [12] is -1.63% (active); in [13], -98% (active); in assay [14], -53.8% (active); in [15], -57.9% (active); in [16], 23.8%.

For `O=C(Nc1ccc(C(F)(F)F)cc1)Nc1ccc2oc(=O)ccc2c1`, the growth in [1] is -20.4% (active); in assay [2], 15.7%; in assay [3], 39.5%; in [4], 41.7%; in [5], 16%; in [6], 33%. Further, the growth in assay [7] was 26.7%; in assay [8] it was 49.7%; in assay [9] it was 12.4%; in assay [10], 19%; in assay [17] it was 24.1%; in assay [11], 31.2%. The growth in assay [12] was 2.63% (active); in assay [13] it was 8.31% (active); in assay [14], 32.5%; in assay [15] it was 16%; in [16] it was 5% (active).

Regarding `COc1ccc(C(=O)/C=C/c2c(F)cccc2Cl)cc1S(N)(=O)=O`, the growth is -10.1% (active) in assay [1]; 3.5% (active) in [2]; 25% in assay [3]; 42.9% in assay [4]; 27% in assay [5]; 21.6% in assay [6]. The growth in assay [7] is -63.4% (active); in assay [8], 27%; in [9] it was 12.2%; in assay [10], -5.64% (active); in assay [17] it was 6.73% (active); in assay [11], 4.6% (active). For the same compound, the growth in [12] was -4.58% (active); in assay [13] it was -89.6% (active); in assay [14], -46.2% (active); in [15], -41.1% (active); in assay [16] it was -3.57% (active).

For `O=C(NNc1nc2cc(C(F)(F)F)ccc2n2cccc12)c1cnccn1`, the growth in [1] is 1.97% (active); in [2], -77.2% (active); in [3] it was -59.2% (active); in assay [4] it was -43.9% (active); in [5], -88.2% (active); in assay [6] it was -16.3% (active). In addition, the growth in assay [7] was -47.7% (active); in assay [8], 16.3%; in assay [9], -12% (active); in [10], -74% (active); in assay [11] it was -26.4% (active); in [12] it was -62.4% (active). Besides, the growth in assay [13] was -94.6% (active); in assay [14], -72.2% (active); in assay [15], -55% (active); in [16], -47.7% (active).

As to `CC(=O)Oc1ccc(/C=C/C(=O)N[C@@H](Cc2ccccc2)C(O)C(=O)NCc2ccccc2)cc1OC(C)=O` (stereo not given in full), the growth in assay [1] was 69.8%; in assay [2], 75.9%; in assay [3], 113%; in assay [4], 77.3%; in [5], 91.5%; in assay [7] it was 84.7%. For the same compound, the growth in [8] was 84.8%; in assay [9], 104%; in [10], 90.9%; in assay [18] it was 81.6%; in assay [17], 71.7%; in assay [11] it was 93.2%. For the same compound, the growth in assay [12] is 81.9%; in [13] it was 78.4%; in assay [14], 96.3%; in assay [15] it was 86.3%; in [16] it was 78.1%.

Turning to `O=C(NNc1nc2cc(F)ccc2n2c(C(=O)N3CCN(C4CC4)CC3)ccc12)c1ncccn1`, the growth was 25.1% in assay [1]; 22.1% in assay [2]; 38.4% in [3]; 29.5% in [4]; 22.1% in assay [5]; 30.4% in assay [6]. Also, the growth in assay [7] was 57.7%; in assay [8], 66.5%; in assay [9], 16.6%; in [10], 27.3%; in [17], 41.2%; in [11], 34.6%. The growth was 15.3% in [12]; 20.5% in assay [13]; 63.8% in [14]; 35.7% in [15]; 14.1% in [16].

For the compound `CC(=O)NNc1ccc2nnc(-c3ccccc3)n2n1`, the growth was 115% in assay [1]; 100% in assay [2]; 113% in [3]; 109% in [4]; 110% in [5]; 108% in assay [6]. Further, the growth is 95.4% in assay [7]; 100% in assay [8]; 104% in assay [9]; 105% in [10]; 103% in assay [17]; 90.6% in assay [11]. Further, the growth in assay [12] is 94.8%; in assay [13], 107%; in [14], 100%; in [15], 104%; in assay [16], 101%.

Take `O=C(Cn1c(/C=C/c2cccc([N+](=O)[O-])c2)nc2ccccc2c1=O)Nc1ccccc1`: the growth in assay [1] is 113%; in assay [2], 35.7%; in assay [3] it was 104%; in [4] it was 98%; in assay [5], 49.4%; in assay [6], 106%. For the same compound, the growth in [7] is 54.6%; in assay [8] it was 87.2%; in assay [9], 65%; in assay [10], 82.6%; in assay [17], 94.3%; in assay [11] it was 91.2%. Also, the growth in assay [12] is 42.2%; in [13] it was 57.6%; in assay [14], 120%; in assay [15], 74.6%; in assay [16] it was 98.9%.

Take `C[C@H]1CN(C(=O)c2ccc3c(NNC(=O)c4ccncn4)nc4cc(F)c(F)cc4n23)CCN1`: the growth is 23.6% in [1]; 17.2% in assay [2]; 50.4% in assay [3]; 34.7% in assay [4]; 43.7% in [5]; 33% in assay [6]. For the same compound, the growth in assay [7] was 58.2%; in [8], 59.6%; in [9], 3.96% (active); in assay [10], 21.3%; in [11], 38%; in assay [12], 17.4%. For the same compound, the growth in assay [13] was 21.7%; in assay [14], 61.7%; in [15], 37%; in [16], 7.53% (active).

Consider `COc1ccc(C(=O)/C=C/c2cccnc2)cc1S(N)(=O)=O`, for which the growth in assay [1] was -7.06% (active); in assay [2] it was 17.6%; in assay [4] it was 91.7%; in assay [5], 88.1%; in assay [7] it was 17%; in assay [8], 89.9%. Also, the growth in assay [9] is 69.1%; in assay [10], 16.9%; in [17], 73.5%; in assay [11], 13.2%; in assay [12] it was 7.45% (active); in [13], -18.1% (active). Moreover, the growth in [14] was 77.3%; in assay [15], 1.84% (active); in assay [16], 20.5%.

As to `COc1cc2c(c(OC)c1OC)C(=O)CC(c1cccc(NC(=O)c3cccc(NC(=O)[C@H](C)NC(=O)OC(C)(C)C)c3)c1)O2` (stereo not given in full), the growth in [1] was 36.5%; in [2], 28.2%; in [3], 123%; in [4], 51.8%; in assay [5] it was 91.9%; in [7], 52.9%. Moreover, the growth in assay [8] was 73.6%; in assay [9], 80%; in assay [10], 19.8%; in [18], 36.9%; in assay [17], 65.6%; in [11], 86.9%. Further, the growth in assay [12] was 39.3%; in [13], 41.2%; in assay [14], 105%; in assay [15], 41.2%; in assay [16], 58.1%.

`NS(=O)(=O)c1ccc(-n2cc(-c3cccc(NC(=O)c4ccc(Cl)c(C(F)(F)F)c4)c3)nn2)cc1`: the growth in [1] is 46.3%; in assay [2] it was -60.8% (active); in assay [3] it was 28.6%; in assay [4] it was 44.7%; in [5], 55.7%; in assay [6], 58.6%. The growth in assay [7] was -4.74% (active); in assay [8], 32.1%; in assay [9], 78.2%; in assay [10] it was -11.1% (active); in assay [17], 47.2%; in assay [11] it was 42%. The growth in assay [12] was 1.38% (active); in [13], 26.2%; in assay [14], 41.8%; in assay [15], 5.73% (active); in assay [16] it was -0.759% (active).
